TEAD-YAP block – TEAD-YAP interaction inhibition; HEK-TIYL cells, TEAD-Gal4/YAP UAS-luciferase luminescence; 1.4% of 640,000 active; inhibition, % at 9.12 µM; AID 1259422; in the data active means inhibition above about 32%
MITF primary – human MITF inhibition, primary screen | O75030 | AlphaScreen MITF homodimerization, bead proximity signal | inhibition, % at 2.6 µM | 0.91% of 650,000 active; in the data active means inhibition above about 50%
FBW7 activator – activators of human E3 ligase FBW7; normalized activity (activation), % at 26.1 µM; 0.13% of 650,000 active; AlphaScreen FBW7–phospho-cyclin E peptide binding, activator screen; Q969H0; in the data active means normalized activity above about 1.9%;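 further: purified mutant Fbw7 with reduced substrate affinity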
GPR151 activ – human GPR151 activation | Q8TDV0 | activation, % at 11.2 µM | 1% of 650,000 active | PathHunter beta-arrestin GPR151 cells, luminescence; in the data active means activation above about 4.9%
Target sequence (Q8TDV0 whole entry, looked up): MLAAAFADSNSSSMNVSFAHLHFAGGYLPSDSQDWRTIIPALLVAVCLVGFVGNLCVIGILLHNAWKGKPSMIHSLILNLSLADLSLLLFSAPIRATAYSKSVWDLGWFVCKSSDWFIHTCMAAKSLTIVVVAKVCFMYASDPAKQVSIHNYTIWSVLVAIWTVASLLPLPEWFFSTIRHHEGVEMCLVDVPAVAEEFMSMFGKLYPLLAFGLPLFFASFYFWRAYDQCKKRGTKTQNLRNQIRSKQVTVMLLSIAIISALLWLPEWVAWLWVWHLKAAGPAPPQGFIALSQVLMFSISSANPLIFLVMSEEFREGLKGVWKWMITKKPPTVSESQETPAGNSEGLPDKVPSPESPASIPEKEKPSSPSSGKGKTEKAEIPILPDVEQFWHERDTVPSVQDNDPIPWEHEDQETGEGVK
GPR151 confirm – human GPR151 activation, confirmation screen | shares compounds with GPR151 activ | GPR151 PathHunter beta-arrestin cells, luminescence, 90 min; % of EA-reagent control over plate median | activation, % at 11.2 µM | 6,700 tested, under 10 active;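 active means mean percent activation across replicates above the confirmation screen cutoff of 4.91%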
GPR119 ag – counter-screen for GPR151 activators: effect on human GPR119. shares compounds with GPR151 activ. GPR119 PathHunter beta-arrestin cells, luminescence, 90 min; 0 = compound-well median, 100 = enzyme-acceptor control. activation, % at 11.2 µM. 0.3% of 6,700 active. AID 1508611;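 active means mean percent activation in the counterscreen above 29.09%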;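 further: counterscreen on off-target GPR119 to flag nonselective hits from the GPR151 activator screen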
A number is an active result; n = inactive; x = not tested or not shown; ! = repeats disagree. Most compounds without a hit are left out; they make up all but 3.5% or so of the library.

SMILES	TEAD-YAP block	MITF primary	FBW7 activator	GPR151 activ	GPR151 confirm	GPR119 ag
Cc1ccc(-c2nc(-c3ccccc3)c(-c3ccc(C(=O)c4ccccc4)cc3)[nH]2)cc1	n	n	n	9.6	n	n
O=C(NCCN1CCOCC1)c1ccc2c(c1)ncn2-c1ccc(F)cc1F	n	n	n	5.4	n	n
COc1ccc(N2CC(CNC(=O)Nc3cccc(C)c3)CC2=O)cc1 (stereo unspecified)	n	n	n	n	x	x
CCNC(=O)[C@@H]1C[C@@H](NCc2ccncc2)CN1Cc1ccc2ccccc2c1	n	n	n	n	x	x
O=C(c1cccc(F)c1)N1CCN(Cc2ccccc2[N+](=O)[O-])CC1	n	n	n	n	x	x
O=C(NCCN1CCOCC1)c1nn2c(c1Cl)NC(c1ccco1)CC2C(F)(F)F (stereo unspecified)	n	n	n	5.7	n	n
Cc1nnc(-c2ccccc2)c(=O)n1/N=C/c1ccc2c(c1)OCO2	n	n	n	8.1	n	n
COc1cc2nc(Nc3ccccc3)nc(Nc3ccc(N4CCOCC4)cc3)c2cc1OC	n	n	n	8.2	n	n
Cc1ccccc1N(CC(=O)N1CCOCC1)S(=O)(=O)c1ccc(Cl)cc1	n	n	n	14	n	n
COc1ccc(Cl)cc1NC(=O)c1ccc(C(=O)O)cc1C(=O)O	n	n	n	n	x	x
COC(=O)CC(NC(=O)C(F)(F)F)c1ccccc1F (stereo unspecified)	n	n	n	n	x	x
Cc1ccc(NC(=O)c2cccc(F)c2)c([N+](=O)[O-])c1	n	n	n	8.7	n	n
O=C(COC(=O)c1ccc(CO)cc1)c1ccc(OC(F)F)cc1	n	n	n	n	x	x
COc1ccc(C2CC(c3cccs3)=NN2C(=O)CSc2nnc(CNC(=O)c3ccccc3OC)n2-c2cc(C)ccc2C)cc1 (stereo unspecified)	n	n	n	n	x	x
CC1CCCC(NCc2c(C(=O)O)n(Cc3ccccc3F)c3ccccc23)C1C (stereo unspecified)	n	n	n	13	n	n
CCOc1ccc2c(c1)c(=O)c(C(=O)c1ccccc1)cn2CC(=O)Nc1ccccc1	n	n	n	6.3	n	n
COc1ccc(N2C(=O)C(=O)/C(=C(\O)c3ccc(Cl)cc3)C2c2ccccc2F)cc1 (stereo unspecified)	n	n	n	n	x	x
COC(=O)CC[C@H](NC(=O)c1cc(CCc2ccccc2)no1)C(=O)OC	n	n	n	n	x	x
CC(C)(C)N1CC(CO)OC1c1ccccc1 (stereo unspecified)	n	n	n	4.9	n	n
COc1cc(/C=C2/NC(=O)N(Cc3ccc(F)cc3)C2=O)cc(Cl)c1OC	n	n	n	5.2	n	n
O=C(NCc1ccc(Cl)cc1)C1CCC(Cn2c(=S)[nH]c3ccsc3c2=O)CC1 (stereo unspecified)	n	n	n	7.0	n	n
O=C(Nc1ccccc1)c1cccc(Nc2cnccn2)n1	n	n	n	n	x	x
Cc1cc(C(=O)Nc2sc3c(c2C#N)CCC(C)C3)cs1 (stereo unspecified)	n	n	n	8.3	n	n
COCc1ccc([C@@H]2C[C@H]3CN(c4ccccc4)C(=O)[C@]34CCCN24)o1	n	n	n	5.6	n	n
CN(CC(=O)Nc1ccc(F)cc1)S(=O)(=O)c1cccc2cnccc12	n	n	n	n	x	x
SMILES	TEAD-YAP block	MITF primary	FBW7 activator	GPR151 activ	GPR151 confirm	GPR119 ag
O=C(NCc1ccc2c(c1)OCO2)c1cc(-c2ccccc2Cl)nc2ccccc12	n	n	n	n	x	x
CN(/C=C/C(=O)C(F)(F)F)c1ccccc1C(=O)O	n	n	n	n	x	x
O=C(Nc1nc(-c2ccccc2)cs1)c1ncn[nH]1	n	n	n	n	x	x
CCOc1ccc(CN2CCC(N3CCN(Cc4ccccc4)CC3)CC2)cc1	n	n	n	n	x	x
Cc1ccc(OCC(=O)Nc2nnc(S(=O)(=O)NCc3ccccc3)s2)cc1	n	n	n	8.7	n	n
Cc1cc(C)c(NC(=O)/C(C#N)=C\c2ccco2)c(C)c1	n	n	n	6.3	n	n
CS(=O)(=O)N1CCC(Oc2ccc(-c3ccc(C#N)cc3)cc2)CC1	n	n	n	12	n	n
CC[C@@H](C(=O)C(C)[C@@H](O)[C@H](C)CCc1ccc(C)c(O)c1C(=O)O)C1OC(CC)(C2CC[C@](O)(CC)[C@H](C)O2)C[C@@H]1C (stereo partly specified)	n	n	n	13!	n	51
O=C(Cn1cnc2ccccc2c1=O)NCCC(=O)N1CCN(Cc2ccc3c(c2)OCO3)CC1	n	n	n	5.4	n	n
O=C1NC(=Nc2ccc(F)cc2)S/C1=C\c1ccc([N+](=O)[O-])cc1	n	n	n	n	x	x
O=C(OCc1nc2ccccc2s1)C1CCN(C2=NS(=O)(=O)c3ccccc32)CC1	n	n	n	5.6	n	n

Bioassay records as filed in PubChem BioAssay.
